Source: ChEMBL document CHEMBL3988442, “University of Dundee, Small-Polar-MMV Screening Library” (2021)
For part of these data: Results with a measured potency or affinity are listed apart.

What follows are molecules tested against T1, Ubiquitin-activating enzyme e1, putative (Leishmania donovani (strain BPK282A1)) (UniProt E9BSI1) (assay: Leishmania donovani Ubiquitin Activating Enzyme (LdE1)). Details: 30 µM.
T1 sequence (whole entry): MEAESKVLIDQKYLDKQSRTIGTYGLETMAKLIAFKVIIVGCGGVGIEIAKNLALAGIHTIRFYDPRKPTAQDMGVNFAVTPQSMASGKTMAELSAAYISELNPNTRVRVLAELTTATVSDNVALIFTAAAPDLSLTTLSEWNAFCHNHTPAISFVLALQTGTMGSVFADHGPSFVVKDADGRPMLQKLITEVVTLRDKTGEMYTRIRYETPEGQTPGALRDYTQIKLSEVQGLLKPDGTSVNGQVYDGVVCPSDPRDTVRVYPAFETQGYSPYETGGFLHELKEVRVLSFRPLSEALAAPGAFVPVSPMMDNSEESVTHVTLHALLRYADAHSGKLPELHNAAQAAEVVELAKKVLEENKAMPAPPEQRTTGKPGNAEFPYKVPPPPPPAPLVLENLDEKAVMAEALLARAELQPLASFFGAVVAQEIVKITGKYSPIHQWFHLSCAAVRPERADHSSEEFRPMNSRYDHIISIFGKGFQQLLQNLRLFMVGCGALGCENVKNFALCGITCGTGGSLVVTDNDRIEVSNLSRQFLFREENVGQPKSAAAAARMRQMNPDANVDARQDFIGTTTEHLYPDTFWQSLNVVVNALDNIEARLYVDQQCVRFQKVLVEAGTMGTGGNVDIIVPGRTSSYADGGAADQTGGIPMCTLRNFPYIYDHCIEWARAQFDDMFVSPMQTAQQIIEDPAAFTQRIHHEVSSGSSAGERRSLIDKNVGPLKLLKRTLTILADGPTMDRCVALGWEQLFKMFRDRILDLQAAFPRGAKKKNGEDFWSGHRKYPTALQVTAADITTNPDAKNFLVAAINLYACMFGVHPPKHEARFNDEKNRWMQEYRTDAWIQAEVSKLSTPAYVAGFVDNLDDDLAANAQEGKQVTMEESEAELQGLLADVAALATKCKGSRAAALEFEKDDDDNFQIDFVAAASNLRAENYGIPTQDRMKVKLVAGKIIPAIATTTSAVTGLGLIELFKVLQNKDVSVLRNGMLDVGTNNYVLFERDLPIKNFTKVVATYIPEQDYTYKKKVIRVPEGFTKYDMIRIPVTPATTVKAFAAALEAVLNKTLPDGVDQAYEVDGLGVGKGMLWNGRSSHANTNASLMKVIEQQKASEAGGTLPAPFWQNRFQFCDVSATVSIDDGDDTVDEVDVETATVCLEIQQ
Type: functional
Parameters: scale not given: direction of the effect not stated beside the values

| SMILES | Percent Effect [%] |
| --- | --- |
| Cn1c(NCC(O)c2ccc(F)cc2F)c(C#N)c(=O)n(C)c1=O (stereo not drawn) | 17.7 |
| CC(CNC(=O)N1CCSCC1)Cc1cccs1 (stereo not drawn) | 0 |
| NC(=O)COc1cccc(C(=O)N2CCCC(n3ccnc3)C2)c1 (stereo not drawn) | 0 |
| CCC(O)CNC(=O)c1coc(COc2ccc3sc(C)nc3c2)n1 (stereo not drawn) | -2.74 |
| CCNC(=O)N1CCC2(C1)c1ccccc1S(=O)(=O)N2CCC(C)C (stereo not drawn) | 5.33 |
| Cc1ccc(C(CNCc2cnn(C(C)C)c2)N2CCOCC2)s1 (stereo not drawn) | -2.7 |
| COc1cccc(C(=O)Nc2cc(CC(C)C)nn2C)c1 | -5.2 |
| Cc1cc(F)ccc1CN1CCCC2(C1)OCCO2 | 2.7 |
| CCN(Cc1ccco1)C(=O)Nc1cc(C(F)(F)F)c[nH]c1=O | 10.5 |
| O=C(c1ccccc1OCC1CC1)N1CCCC(n2ccnc2)C1 (stereo not drawn) | 1.27 |
| Cn1nc(CNC(=O)NCc2ccc(Cl)cc2)c2c1CCOC2 | 5.2 |
| O=C(NCC(Cc1cccc(F)c1)N1CCCC1=O)c1ccccc1 (stereo not drawn) | -5.48 |
| CSCC(C)(O)CNC(=O)c1ccc(Br)cc1F (stereo not drawn) | 2.7 |
| CCN1CCC(c2nc3ccc(NC(C)C)cn3n2)CC1 | -2.7 |
| COc1ccc(Oc2cncc(C3CCCN3C(C)=O)n2)cc1 (stereo not drawn) | 12.2 |
| CCn1nc(C)c(CNC(=O)c2cn(CCC3CCCCN3)nn2)c1C (stereo not drawn) | 2.67 |
| N#Cc1ccc(N2CCN(C(=O)c3cc(C4CC4)[nH]n3)CC2)c(F)c1 | 8.11 |
| CNS(=O)(=O)c1ccc(C(=O)N2CCCC2c2ccccc2)o1 (stereo not drawn) | 13.2 |
| CC(=O)c1c(F)cccc1N1CCC(CS(N)(=O)=O)CC1 | -2.74 |
| Cc1ccc(CC(=O)NC(C)C(=O)N2CCS(=O)(=O)CC2)cc1 (stereo not drawn) | 0 |

| SMILES | Percent Effect [%] |
| --- | --- |
| CCN(C(c1cccnc1)c1ccc2c(c1)CCO2)S(C)(=O)=O (stereo not drawn) | 5.48 |
| CCOCCCC(=O)NCCC(=O)N1CCN(c2ccccn2)CC1 | 7.89 |
| CCOc1ccc(C(=O)NS(=O)(=O)c2cncc(Br)c2)cc1OC | 13.5 |
| c1ncn(CC2CCCCN2Cc2noc(C3CC3)n2)n1 (stereo not drawn) | 15.8 |
| COC(=O)c1ccc2ccn(CC3CCCO3)c(=O)c2c1 (stereo not drawn) | 5.48 |
| CC(C)C(=O)N1CCN(C(=O)CCc2nnc(-c3ccccc3)o2)CC1 | 5.06 |
| CCNC(c1cccnc1)c1cc(C)cc(C)c1 (stereo not drawn) | -3.8 |
| NC(=O)C1(Cc2ccccc2-c2ccccc2)CCCN(CC2CC2)C1 (stereo not drawn) | 0 |
| CC(C(=O)Nc1cccc(N2CCCCC2)c1)n1cncn1 (stereo not drawn) | 13.5 |
| O=C(C1CC1)N1CCC(c2nc(O)c3c(n2)CCN(C2CCCC2)C3)C1 (stereo not drawn) | 13.3 |
| Cn1cc(CN2CCn3cc(CNC(=O)C4CCC4)nc3C2)cn1 | 5.33 |
| CN1N=C(C(=O)Nc2cc(F)ccc2OCC2CCCO2)CCC1=O (stereo not drawn) | -5.2 |
| CC(Cn1cccn1)NCc1nc(-c2cccc(Cl)c2)no1 (stereo not drawn) | -2.63 |
| Cn1nc(C2CCN(C(=O)Cc3cccc(F)c3)CC2)c2cccnc21 | -6.76 |
| O=C(CN1CCCC(O)C1)NC(=O)NCc1cccs1 (stereo not drawn) | 13.2 |
| O=C(Cn1cnnn1)N1CCCCC1Cn1cccn1 (stereo not drawn) | 5.06 |
| O=C(NCC1CC1)C1=NOC2(CCN(Cc3ccc4c(c3)OCO4)C2)C1 (stereo not drawn) | 8 |
| O=C(NC[C@@H]1CCCN1)c1cc(COc2cccc(C(F)(F)F)c2)[nH]n1 | 9.72 |
| CO[C@H]1CN(C(=O)c2ccc3oc(C)cc3c2)CC[C@@]12CCCO2 | 1.35 |

The molecules below were run against AMP-activated protein kinase, AMPK (Homo sapiens) (UniProt P54646+O43741+P54619+Q9UGJ0+Q9Y478+Q13131+Q9UGI9) (assay: AMP-dependent Kinase enzyme assay. An in vitro enzyme assay that detects ADP turnover that is directly proportional to AMPK activity. This uses naive AMPK that is activated during the assay with MK-8722). Details: 30 µM.
Type: functional
Parameters: scale not given: direction of the effect not stated beside the values

| SMILES | Percent Effect [%] |
| --- | --- |
| Cn1c(NCC(O)c2ccc(F)cc2F)c(C#N)c(=O)n(C)c1=O (stereo not drawn) | -12.9 |
| CC(CNC(=O)N1CCSCC1)Cc1cccs1 (stereo not drawn) | 0.113 |
| NC(=O)COc1cccc(C(=O)N2CCCC(n3ccnc3)C2)c1 (stereo not drawn) | -5.3 |
| CCC(O)CNC(=O)c1coc(COc2ccc3sc(C)nc3c2)n1 (stereo not drawn) | -4.19 |
| CCNC(=O)N1CCC2(C1)c1ccccc1S(=O)(=O)N2CCC(C)C (stereo not drawn) | 5.91 |
| Cc1ccc(C(CNCc2cnn(C(C)C)c2)N2CCOCC2)s1 (stereo not drawn) | -0.219 |
| COc1cccc(C(=O)Nc2cc(CC(C)C)nn2C)c1 | -7.56 |
| Cc1cc(F)ccc1CN1CCCC2(C1)OCCO2 | -1.85 |
| CCN(Cc1ccco1)C(=O)Nc1cc(C(F)(F)F)c[nH]c1=O | 0.625 |
| O=C(c1ccccc1OCC1CC1)N1CCCC(n2ccnc2)C1 (stereo not drawn) | 11.2 |
| Cn1nc(CNC(=O)NCc2ccc(Cl)cc2)c2c1CCOC2 | 6.43 |
| O=C(NCC(Cc1cccc(F)c1)N1CCCC1=O)c1ccccc1 (stereo not drawn) | 27.6 |
| CSCC(C)(O)CNC(=O)c1ccc(Br)cc1F (stereo not drawn) | -0.438 |
| CCN1CCC(c2nc3ccc(NC(C)C)cn3n2)CC1 | -138 |
| COc1ccc(Oc2cncc(C3CCCN3C(C)=O)n2)cc1 (stereo not drawn) | 4.91 |
| CCn1nc(C)c(CNC(=O)c2cn(CCC3CCCCN3)nn2)c1C (stereo not drawn) | 0.29 |
| N#Cc1ccc(N2CCN(C(=O)c3cc(C4CC4)[nH]n3)CC2)c(F)c1 | -4.12 |
| CNS(=O)(=O)c1ccc(C(=O)N2CCCC2c2ccccc2)o1 (stereo not drawn) | 2.8 |
| CC(=O)c1c(F)cccc1N1CCC(CS(N)(=O)=O)CC1 | 4.36 |
| Cc1ccc(CC(=O)NC(C)C(=O)N2CCS(=O)(=O)CC2)cc1 (stereo not drawn) | -3.26 |

| SMILES | Percent Effect [%] |
| --- | --- |
| CCN(C(c1cccnc1)c1ccc2c(c1)CCO2)S(C)(=O)=O (stereo not drawn) | -1.35 |
| CCOCCCC(=O)NCCC(=O)N1CCN(c2ccccn2)CC1 | 4.17 |
| CCOc1ccc(C(=O)NS(=O)(=O)c2cncc(Br)c2)cc1OC | -8.62 |
| c1ncn(CC2CCCCN2Cc2noc(C3CC3)n2)n1 (stereo not drawn) | 0.834 |
| COC(=O)c1ccc2ccn(CC3CCCO3)c(=O)c2c1 (stereo not drawn) | -14.6 |
| CC(C)C(=O)N1CCN(C(=O)CCc2nnc(-c3ccccc3)o2)CC1 | -0.0997 |
| CCNC(c1cccnc1)c1cc(C)cc(C)c1 (stereo not drawn) | 4.33 |
| NC(=O)C1(Cc2ccccc2-c2ccccc2)CCCN(CC2CC2)C1 (stereo not drawn) | 8.02 |
| CC(C(=O)Nc1cccc(N2CCCCC2)c1)n1cncn1 (stereo not drawn) | -9.41 |
| O=C(C1CC1)N1CCC(c2nc(O)c3c(n2)CCN(C2CCCC2)C3)C1 (stereo not drawn) | 6.57 |
| Cn1cc(CN2CCn3cc(CNC(=O)C4CCC4)nc3C2)cn1 | 4.55 |
| CN1N=C(C(=O)Nc2cc(F)ccc2OCC2CCCO2)CCC1=O (stereo not drawn) | 12 |
| CC(Cn1cccn1)NCc1nc(-c2cccc(Cl)c2)no1 (stereo not drawn) | 1.2 |
| Cn1nc(C2CCN(C(=O)Cc3cccc(F)c3)CC2)c2cccnc21 | 12.2 |
| O=C(CN1CCCC(O)C1)NC(=O)NCc1cccs1 (stereo not drawn) | 7.52 |
| O=C(Cn1cnnn1)N1CCCCC1Cn1cccn1 (stereo not drawn) | -3.21 |
| O=C(NCC1CC1)C1=NOC2(CCN(Cc3ccc4c(c3)OCO4)C2)C1 (stereo not drawn) | 8.35 |
| O=C(NC[C@@H]1CCCN1)c1cc(COc2cccc(C(F)(F)F)c2)[nH]n1 | -0.951 |
| CO[C@H]1CN(C(=O)c2ccc3oc(C)cc3c2)CC[C@@]12CCCO2 | 11.4 |
